± gives the standard deviation of the averaged measurements.
Legend:
Experiment in all cases: cell viability (% of vehicle); higher = less cytotoxic
HCI01 [1] = cells of a triple-negative basal-like breast cancer xenograft; details: 1 µM; 72 h
UCD52 [2] = cells of a triple-negative basal-like breast cancer xenograft; details: 1 µM; 72 h
WHIM2 [3] = cells of a triple-negative basal-like breast cancer xenograft; details: 1 µM; 72 h
WHIM30 [4] = cells of a triple-negative basal-like breast cancer xenograft; details: 1 µM; 72 h
HCI01 [5] = details: 10 µM; 72 h
HCI03 = cells of an ER-positive luminal breast cancer xenograft; details: 10 µM; 72 h
HCI09 = cells of a triple-negative luminal androgen receptor type breast cancer xenograft; details: 10 µM; 72 h
HCI11 = cells of an ER-positive luminal breast cancer xenograft; details: 10 µM; 72 h
HCI13 = cells of an ER-positive luminal breast cancer xenograft; details: 10 µM; 72 h
HCI16 = cells of a triple-negative basal-like breast cancer xenograft; details: 10 µM; 72 h
UCD52 [6] = details: 10 µM; 72 h
WHIM2 [7] = details: 10 µM; 72 h
WHIM30 [8] = details: 10 µM; 72 h

SMILES	cell viability (HCI01 [1])	cell viability (UCD52 [2])	cell viability (WHIM2 [3])	cell viability (WHIM30 [4])	cell viability (HCI01 [5])	cell viability (HCI03)	cell viability (HCI09)	cell viability (HCI11)	cell viability (HCI13)	cell viability (HCI16)	cell viability (UCD52 [6])	cell viability (WHIM2 [7])	cell viability (WHIM30 [8])
CN(C)CCOc1ccc(C(=C(CCCl)c2ccccc2)c2ccccc2)cc1.O=C(O)CC(O)(CC(=O)O)C(=O)O [Toremifene Citrate]	127	98.4	119	102	37.2 ± 1.9	63.8	34.3 ± 1.8	86.8	46.4 ± 2.6	73.2	38.3 ± 2.4	43.3 ± 4.1	54.4 ± 4.8
CCCCc1oc2ccc(NS(C)(=O)=O)cc2c1C(=O)c1ccc(OCCCN(CCCC)CCCC)cc1 [Dronedarone]	98.7	81.4	91.8	79.8	32.4 ± 2	40.7	22.2 ± 1.3	90.5	35.6 ± 0.56	32.7	29.7 ± 2.9	41.3 ± 5.4	38.6 ± 2.7
Cc1nc(Nc2ncc(C(=O)Nc3c(C)cccc3Cl)s2)cc(N2CCN(CCO)CC2)n1	78.6	39.7	67.7	55.6	59.7 ± 21	53.7	53.2 ± 2.6	60.3	40.2 ± 3.5	40.5	39.3 ± 3.5	39.3 ± 3.4	57.8 ± 1.2
Cc1cc(-n2c(=O)[nH]c(=O)n(C)c2=O)ccc1Oc1ccc(SC(F)(F)F)cc1 [Toltrazuril]	90.8	97.6	105	90.8	75.8 ± 1.2	132	61.9 ± 18	84	117 ± 11	115	79.5 ± 4.9	41.3 ± 3.9	98.6 ± 14
CC1(C)Cc2c(-c3ccccc3)c(-c3ccc(Cl)cc3)c(CC(=O)O)n2C1 [Licofelone]	125	103	90.3	97.1	46.1 ± 16	99.4	31.5 ± 2.2	90.2	84.6 ± 0.91	89.5	86.3 ± 4	47.3 ± 7	88.4 ± 11
COc1cc2c(Oc3ccc4[nH]c(C)cc4c3F)ncnc2cc1OCCCN1CCCC1 [Cediranib (AZD217)]	81.9	29.2	25.6	47.5	69.3 ± 10	54	43.8 ± 19	61.5	57.7 ± 16	70.1	50.84 ± 0.26	38.2 ± 7.5	68.3 ± 4.1
CC(NCCCc1cccc(C(F)(F)F)c1)c1cccc2ccccc12 (stereo not drawn) [Cinacalcet]	102	78.1	91.9	83.9	33.2 ± 2.7	34.2	17.1 ± 4.2	122	43.4 ± 3	33.5	17.3 ± 0.67	34.7 ± 8.7	35.8 ± 1.6
CS(=O)(=O)O.Cc1c(O)cccc1C(=O)NC(CSc1ccccc1)C(O)CN1CC2CCCCC2CC1C(=O)NC(C)(C)C (stereo not drawn) [Nelfinavir Mesylate]	90.1	61.6	101	81.4	64.3 ± 30	92.1	30.1 ± 3.1	104	48.22 ± 0.17	53.7	48 ± 2	38.4 ± 2	71.9 ± 5.4
Cc1ccc(NC(=O)c2ccc(CN3CCN(C)CC3)cc2)cc1Nc1nc(-c2cccnc2)cs1 [Masitinib (AB1010)]	113	85.9	114	84.6	53.6 ± 6.1	68.7	20 ± 2.6	37.8	55.8 ± 12	93.6	49.9 ± 13	46.2 ± 8	146 ± 61
CN1CCCC1CCOC(C)(c1ccccc1)c1ccc(Cl)cc1.O=C(O)C=CC(=O)O (stereo not drawn) [Clemastine Fumarate]	98.5	85.8	103	78.8	95.7 ± 30	79.3	52.8 ± 36	69.2	136 ± 24	74.4	36.5 ± 3.4	37.8 ± 3	104 ± 10
CN1CCN(c2ccc(C(=O)/N=c3\[nH][nH]c4ccc(Cc5cc(F)cc(F)c5)cc34)c(NC3CCOCC3)c2)CC1 [Entrectinib]	92.3	72.6	81.7	71.9	28.2 ± 2.5	59.8	22.8 ± 0.65	48.9	41 ± 5.5	58.5	36.98 ± 0.05	42.6 ± 4.1	41.8 ± 12
COC(=O)C12CCC(C)(C)CC1C1C(=O)C=C3C4(C)C=C(C#N)C(=O)C(C)(C)C4CCC3(C)C1(C)CC2 (stereo not drawn) [Bardoxolone methyl]	145	60.9	59.9	65.3	28.5 ± 3.9	33.9	23.1 ± 1.8	23.2	31.5 ± 3	30.4	24.6 ± 1	34.2 ± 5.5	26.8 ± 1.1
CN(C)c1ccc(O)c2c1CC1CC3C(N(C)C)C(=O)C(C(N)=O)=C(O)C3(O)C(=O)C1=C2O.Cl (stereo not drawn) [Minocycline HCl]	103	100	91.2	102	68.2 ± 8.5	59.2	55.8 ± 58	52.6	78.7 ± 12	96.5	70.7 ± 4.3	82.8 ± 14	81.8 ± 11
CC[C@@H]1/C=C(\C)C[C@H](C)C[C@H](OC)[C@H]2O[C@@](O)(C(=O)C(=O)N3CCCC[C@H]3C(=O)O[C@H](/C(C)=C/[C@@H]3CC[C@H](Cl)[C@H](OC)C3)[C@H](C)[C@@H](O)CC1=O)[C@H](C)C[C@@H]2OC [Pimecrolimus]	102	89	82.4	86	71.4 ± 29	65.3	29.4 ± 5.2	76.9	56.5 ± 5.4	71.1	43.9 ± 8	62.5 ± 15	87.7 ± 14
CCc1c(Cl)c(O)c(Cl)c(O)c1C(=O)OC1C(C)OC(OCC2=CC=CCC(O)C(C)=CC(CC)C(OC3OC(C)(C)C(OC(=O)C(C)C)C(O)C3O)C(C)=CC(C)=CCC(C(C)O)OC2=O)C(OC)C1O (stereo not drawn) [Fidaxomicin]	99.3	110	122	102	39.9 ± 12	65.5	28.6 ± 7.5	72.7	46.3 ± 0.086	56.3	44.6 ± 6.6	40.7 ± 8.9	29.3 ± 0.66
CCCCCOc1ccc(-c2ccc(-c3ccc(C(=O)N[C@H]4C[C@@H](O)[C@@H](O)NC(=O)[C@@H]5[C@@H](O)[C@@H](C)CN5C(=O)[C@H]([C@@H](C)O)NC(=O)[C@H]([C@H](O)[C@@H](O)c5ccc(O)cc5)NC(=O)[C@@H]5C[C@@H](O)CN5C(=O)[C@H]([C@@H](C)O)NC4=O)cc3)cc2)cc1 [Anidulafungin]	100	82.5	82.8	72.2	45 ± 2.3	67.5	40.3 ± 15	92.4	58.3 ± 5.8	55.2	47.7 ± 8.9	67.4 ± 5.7	112 ± 16
COc1cc(Nc2ncc(F)c(Nc3ccc4c(n3)N(COP(=O)(O)O)C(=O)C(C)(C)O4)n2)cc(OC)c1OC [Fostamatinib (R788)]	116	92.3	79	112	88.3 ± 8.6	102	87.2 ± 7	61	74.5 ± 1	65	55.7 ± 3.7	58.1 ± 4.2	86.6 ± 6.6
COCCOC(=O)C1=C(C)NC(C)=C(C(=O)OCC=Cc2ccccc2)C1c1cccc([N+](=O)[O-])c1 (stereo not drawn) [Cilnidipine]	111	95.4	97.7	103	93.8 ± 25	90.1	81.4 ± 20	81.7	66.6 ± 38	54.9	84 ± 6.8	41.1 ± 16	68.7 ± 1.3
O=C1C=CC=CC1=C1NC(=C2C=CC=CC2=O)N(c2ccc(C(=O)O)cc2)N1 [Deferasirox]	87.9	92	92.2	98.2	65.5 ± 9.3	129	62 ± 39	107	62.9 ± 16	101	77.7 ± 33	95.2 ± 25	70.1 ± 1.5
Cc1c(-c2ccc(O)cc2)n(Cc2ccc(OCCN3CCCCCC3)cc2)c2ccc(O)cc12.Cl [Bazedoxifene HCl]	120	94.2	89.7	91.6	56.4 ± 32	41.6	21.6 ± 0.65	73.9	38 ± 6.1	114	45.6 ± 2.9	53.2 ± 6.3	83.1 ± 1.6
Cc1ccc(-n2[nH]c(C)c(NN=C3C=CC=C(c4cccc(C(=O)O)c4)C3=O)c2=O)cc1C [Eltrombopag]	85.8	94.6	101	96.2	28.3 ± 15	94.9	20.5 ± 4.7	60.9	54.9 ± 3	125	57 ± 2.9	37.8 ± 14	–
CC(C)C[C@H](NC(=O)[C@H](Cc1ccccc1)NC(=O)c1cnccn1)B(O)O [Bortezomib]	32.8	21.6	24.9	24	–	–	–	–	–	–	–	–	–
CSc1ccc2c(c1)N(CCC1CCCCN1C)c1ccccc1S2.Cl (stereo not drawn) [Thioridazine HCl]	87	82.5	92.4	84.7	44.9 ± 9.3	52.1	26.4 ± 1.2	88.4	55.6 ± 3.4	41.4	36.8 ± 0.53	42.2 ± 10	61.9 ± 3.6
Cc1cc(Nc2ncc(Cl)c(Nc3ccccc3S(=O)(=O)C(C)C)n2)c(OC(C)C)cc1C1CCNCC1	76.4	45.8	63.1	47.9	34.4 ± 7.6	37.8	17.5 ± 1.3	29.3	27.6 ± 17	44.6	24.86 ± 0.13	45.5 ± 4.4	29.3 ± 1.2
CC(C)(C)NC(=O)C1CC2CCCCC2CN1CC(O)C(Cc1ccccc1)NC(=O)C(CC(N)=O)NC(=O)c1ccc2ccccc2n1.CS(=O)(=O)O (stereo not drawn) [Saquinavir mesylate]	96.9	89.5	105	99.4	101 ± 20	104	57.7 ± 51	95.3	38.63 ± 0.17	63.8	50.4 ± 0.71	36.3 ± 2.6	103 ± 3.5
Clc1ccc(COC(Cn2ccnc2)c2ccc(Cl)cc2Cl)cc1.O=[N+]([O-])O (stereo not drawn) [Econazole nitrate]	101	92	115	92.7	33.7 ± 2	88.1	27.3 ± 11	116	36.3 ± 1.7	105	54 ± 2.1	45.3 ± 14	90.6 ± 24

— the supplement of paper PMC6992640
